Screening results deposited in PubChem BioAssay by National Center for Advancing Translational Sciences (NCATS).
The list is not random: actives were taken first. Their share in the collection is about 6.5%.
LASV entry inh: qHTS for Inhibitors of binding or entry into cells for Lassa Virus; Potency, µM (doses to about 37.9 µM), inactives show top-dose activity change, negative = inhibition, usual class: inhibitors; Lassa virus pseudotype entry inhibition, cell reporter; 1.2% of 300,000 active; calls by dose curve; tested in HEK293 cells; also: potency is read from the fitted curve at half-maximal effect; nearly all actives have a fitted effect of over 50% in size
VACV mCherry inh: qHTS for Stage-Specific Inhibitors of Vaccinia Orthopoxvirus: mCherry Reporter Primary qHTS; Potency, µM (doses to about 36.5 µM), for the others: top-dose activity change, negative = inhibition, usual class: inhibitors; 0.63% of 310,000 active; Vaccinia virus mCherry reporter infection, fluorescence; calls by dose curve; tested in A549 cells; also: potency is read from the fitted curve at half-maximal effect; nearly all actives have a fitted effect of over 35% in size
Marburg entry inh: qHTS for inhibitors of binding or entry into cells for Marburg Virus | Marburg virus pseudotyped entry inhibition, cell reporter | Potency, µM (highest dose often 37.8 µM), for inactives: at the top dose activity change, negative = inhibition, actives largely listed as inhibitors | 1.8% of 300,000 active; calls by dose curve; tested in HEK293 cells; also: potency is read from the fitted curve at half-maximal effect
HCMV inh: qHTS Assay for inhibitors of the human cytomegalovirus (HCMV) | HFF cells, HCMV-luciferase reporter, 72 h; stronger effect = lower value | activity change, negative = inhibition, % at 57.5 µM | 4.5% of 410,000 active | AID 1259415, 2018; in the data active = activity change below about -60%; inconclusive = no clear call, values can overlap the other calls; inactive = above about -39%
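Compounds were evaluated in HFFs infected with an HCMV luciferase reporter virus (MOI 1 PFU/cell). Luciferase in lysates collected 72 h post infection served as the replication measure.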
FMDV antiviral: High Throughput Screening for Foot and Mouth Disease Virus Antivirals; FMDV antiviral cell-based qHTS; Potency, µM (top dose mostly 57.9 µM), inactives show at the top dose activity change, negative = inhibition, actives largely listed as inhibitors; 1.2% of 410,000 active; calls by dose curve; tested in HEK293T cells; also: read-out not given here; potency is read from the fitted curve at half-maximal effect; nearly all actives have a fitted effect of over 45% in size
Vaccinia Venus: qHTS for Stage-Specific Inhibitors of Vaccinia Orthopoxvirus: Venus Reporter Primary qHTS; Potency, µM (top dose mostly 36.5 µM), inactives show at the highest dose activity change, negative = inhibition, actives largely listed as inhibitors; AID 720580, 2013; Vaccinia virus Venus reporter expression, fluorescence; 0.46% of 330,000 active; calls by dose curve; tested in A549 cells; also: potency is read from the fitted curve at half-maximal effect; nearly all actives have a fitted effect of over 30% in size
Active calls of the source: *; i = inactive; ? = inconclusive; · = no result given; ! = not active in a repeat; [ ] = another dose, or the depositor's remark. % is scaled to controls: 0 for no effect and ±100 for the full control effect.

SMILES	LASV entry inh	VACV mCherry inh	Marburg entry inh	HCMV inh	FMDV antiviral	Vaccinia Venus
O=C(COC(=O)COc1ccc(Cl)cc1)NC1CCCC1	·	·	·	20	-16%	·
COc1ccccc1-c1c(C)nn2c(N3CCC(C)CC3)cc(C)nc12	-11%[46.1 µM]	-5%	?	-28	25µM*	-2%
Cc1noc(C)c1C(=O)Nc1nc(-c2ccc([N+](=O)[O-])cc2)cs1	-4%	i	-9%	-62*	?	-10%
N#Cc1c2n(c3c(=O)[nH]cnc13)CCCC2	10%	·	-6%	-37	21%	·
CCOc1ccc(CCNC(=O)CS(=O)(=O)Cc2nc(-c3ccc(OC)cc3)oc2C)cc1	-25%[46.1 µM]	-28%	-5%[46.1 µM]	-21	-14%	-18%
COc1ccccc1N1CCN(C(=O)CN2C(=O)c3cccc4cccc(c34)C2=O)CC1	?	-16%	?	-3	?	-2%
COC(=O)N/N=C/c1cccs1	·	·	·	-26	3%	·
C/C(=N\NC(=O)c1ccccc1Cl)c1ccccn1	·	?	·	-97*	30%	?
CC1CC2(CCCC2)Nc2ccc(F)cc21 (centres undefined)	·	·	·	?	-12%	·
CCOC(=O)c1cc(-c2ccc(C)cc2)n(CC(=O)Nc2ccccc2F)c1C	·	?	-12%[46.1 µM]	-82*	13%	?
COc1ccc(C=CC(=O)c2ccc([N+](=O)[O-])cc2)cc1	0%[46.1 µM]	-30%	-1%[46.1 µM]	-23	24%	2%
CC(=O)Nc1ccc(NC(=O)C(C)OC(=O)c2cccc(S(=O)(=O)N3CCCC3)c2)cc1 (centres undefined)	12%	0%	10%	3	-12%	-11%
Cc1ccc(Cl)cc1NC(=O)C(Cc1ccccc1)NS(=O)(=O)c1cccc2nsnc12 (centres undefined)	0%[46.1 µM]	-9%	0%[46.1 µM]	-32	11%	-16%
O=C(NC1(Cc2ccccc2)CCN(CCCc2ccccc2)C1=O)c1ccccc1 (centres undefined)	·	i	·	-98*	1%	?
O=C(c1ccc(NS(=O)(=O)c2cccc(F)c2)cc1)N1CCCC1	16%	i	-18%	-12	12%	-15%
O=C(Nc1ccc(Nc2ccccc2)cc1)Nc1ccccc1Cl	·	·	·	?	19%	·
CS(=O)(=O)CCNCc1nc(-c2ccc3ncnc(Nc4ccc(F)c(Cl)c4)c3c2)cs1	-15%	·	·	·	·	·
COc1ccc(Nc2nnc(-c3ccc(C)c(S(=O)(=O)NCc4nc5ccccc5[nH]4)c3)c3ccccc23)cc1	-25%[46.1 µM]	?	?	-95*	42%	?
COc1ccc(CCN2CCC(CNC(=O)c3cnn(-c4cccc(Cl)c4)c3C3CCN(C(=O)OC(C)(C)C)CC3)CC2)cc1	-24%[46.1 µM]	?	·	-101*	-6%	?
O=C(Cc1cc(=O)[nH][nH]1)N/N=C/c1ccccc1Cl	7%	i	?	10	-16%	-12%
CCOC(=O)C1CCN(C2CCN(C(=O)c3oc4c(C)c(C)ccc4c3C)CC2)CC1	·	·	·	78	52%	·
Cn1cc(C=CC(=O)O)c2nccnc21	·	-9%	·	-62*	-8%	-7%
C=CCN(Cc1cn(C)nc1-c1cccc(Cl)c1)C1CCS(=O)(=O)C1 (centres undefined)	-21%[46.1 µM]	i	1%[46.1 µM]	29	-10%	-2%
Fc1ccc(-c2nc3c4ccccc4ccn3c2Cc2ccsc2)cc1	·	i	·	101	7%	4%
Nc1ccn([C@@H]2O[C@H](CO)[C@@H](O)[C@H]2O)c(=O)n1	·	-20%	·	40	-13%	-14%
SMILES	LASV entry inh	VACV mCherry inh	Marburg entry inh	HCMV inh	FMDV antiviral	Vaccinia Venus
O=C(c1ccc(NS(=O)(=O)c2cccc(F)c2)cc1)N1CCCCC1	·	·	·	-73*	-8%	·
CCCCN(C)CC(O)Cn1cc(/C=C/C(=O)c2ccc(OC)c(OC)c2)c2ccccc21 (centres undefined)	?	?	4.5µM*	-108*	-4%	-20%
Cc1ccc(-c2nnc(Nc3cccc(O)c3)c3ccccc23)cc1S(=O)(=O)N1CCOCC1	?	-20%	·	-61*	-48%	-28%
COC(=O)c1cc2ccsc2n1CC(=O)Nc1cc(Cl)ccc1OC	-22%	?	-28%	-97*	·	?
COC(=O)c1ccccc1NC(=O)Cn1cnc2c1c(=O)n(C)c(=O)n2C	-15%	-15%	-6%[46.1 µM]	19	?	0%
CN1CCN(c2ccc(NC(=O)c3ccc(-c4ccc(Br)cc4)o3)cc2)CC1	?	?	?	-33	-18%	-8%
COCCNC(=O)c1cccc2c(-c3ccnn3C)coc12	·	18%	·	39	-17%	1%
O=c1c2ccccc2[nH]c(=S)n1CCCN1CCN(c2ccccc2)CC1	?	?	?	-67*	-30%	7%
CCOc1ccccc1NC(=O)CCNS(=O)(=O)c1ccc2c(c1)CCN2C(=O)C1CC1	0%[46.1 µM]	-11%	·	-9	-1%	4%
C/C(=N\NC(=O)Cc1ccccc1)c1cccs1	-1%	-26%	0%	6	·	-7%
CC(=O)OC1CCC23C(=O)OC45CCC(C6=CC(=O)OC6)C4(C)CCC2C5CCC3(O)C1 (centres undefined)	·	1.8µM*	·	·	0%	1.3µM*
COc1ccccc1-[n+]1c(C)cc(/C=C2\Sc3ccccc3N2C)cc1C	·	·	·	-80*	4µM*	·
O=c1cc(N2CCOCC2)oc2c(-c3ccccc3)cccc12	-18%	-23%	0.32µM*!	·	-23%	?
Cc1ccc(S(=O)(=O)N2CCN(c3nc(-c4ccncc4)nc4ccccc34)CC2)cc1	·	-15%	·	·	·	-10%
O=C(Nc1ccc(S(=O)(=O)C(F)F)cc1)c1ccc2c(=O)n3c(nc2c1)CCC3	-7%	-8%	-1%	-32	?	-13%
O=C(/C=C/c1ccc([N+](=O)[O-])s1)N1CCN(c2ccccc2)CC1	·	·	·	-70*	-24%	·
Cc1cc(C)n(-c2ccc(C(=O)Nc3ccc(C)c(S(=O)(=O)N(C)C)c3)cc2)n1	?	?	?	-81*	16µM*	?
Cc1ccc(S(=O)(=O)Nc2ccc(NC(=O)Nc3cccc(C(F)(F)F)c3)cc2)cc1	?	11µM*	?	-62*	?	?
CCOc1ccc(NS(=O)(=O)c2cc3c(cc2Cl)NC(=O)CO3)cc1	?	-4%	·	0	-5%	-6%
COC(=O)c1cc(=O)n(CCc2ccc(OC)cc2)c(=Nc2ccc(F)c(Cl)c2)s1	·	-18%	-2%	?	22µM*	-1%
N#Cc1c2n(c3c(=S)nc[nH]c13)CCCCC2	13%	·	-6%	-75*	-26%	-29%
Nc1ccc(-c2cc3ccccc3c(=O)o2)cc1	·	?	·	-62*	?	-9%
COC(=O)c1cc(CNC(=O)c2cnsn2)cc(NC(=O)c2ccccc2OC)c1	·	-22%	·	·	-4%	-10%
